Assay results published in the supplement of paper PMC11732987, “Enantioselective OTUD7B fragment discovery through chemoproteomics screening and high-throughput optimisation” (Communications Chemistry, 2025).

compound: OC1CN(Cc2sccc12)C(=O)CCl; assay: log2 ratio of Biotin-Ahx-Ub-VS probe labelling (compound/DMSO); higher = less target engagement, active = hit call of the paper (q ≤ 0.05, log2 ratio ≤ -1); conditions: compound concentration: 50uM; treatment time: 3 h
Method: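 Round 2 competitive ABPP in HEK293T lysate. Purified HTC-D2B compounds were tested at 50 and 200 µM for 3 h, followed by Biotin-Ahx-Ub-VS enrichment and diaPASEF LC-MS/MS. Values are the average log2 ratio (compound/DMSO) from an unpaired t-test (n=3 treated, n=26 DMSO).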

Chain of UniProt Q9Y5T5 (Q9Y5T5 whole entry, looked up): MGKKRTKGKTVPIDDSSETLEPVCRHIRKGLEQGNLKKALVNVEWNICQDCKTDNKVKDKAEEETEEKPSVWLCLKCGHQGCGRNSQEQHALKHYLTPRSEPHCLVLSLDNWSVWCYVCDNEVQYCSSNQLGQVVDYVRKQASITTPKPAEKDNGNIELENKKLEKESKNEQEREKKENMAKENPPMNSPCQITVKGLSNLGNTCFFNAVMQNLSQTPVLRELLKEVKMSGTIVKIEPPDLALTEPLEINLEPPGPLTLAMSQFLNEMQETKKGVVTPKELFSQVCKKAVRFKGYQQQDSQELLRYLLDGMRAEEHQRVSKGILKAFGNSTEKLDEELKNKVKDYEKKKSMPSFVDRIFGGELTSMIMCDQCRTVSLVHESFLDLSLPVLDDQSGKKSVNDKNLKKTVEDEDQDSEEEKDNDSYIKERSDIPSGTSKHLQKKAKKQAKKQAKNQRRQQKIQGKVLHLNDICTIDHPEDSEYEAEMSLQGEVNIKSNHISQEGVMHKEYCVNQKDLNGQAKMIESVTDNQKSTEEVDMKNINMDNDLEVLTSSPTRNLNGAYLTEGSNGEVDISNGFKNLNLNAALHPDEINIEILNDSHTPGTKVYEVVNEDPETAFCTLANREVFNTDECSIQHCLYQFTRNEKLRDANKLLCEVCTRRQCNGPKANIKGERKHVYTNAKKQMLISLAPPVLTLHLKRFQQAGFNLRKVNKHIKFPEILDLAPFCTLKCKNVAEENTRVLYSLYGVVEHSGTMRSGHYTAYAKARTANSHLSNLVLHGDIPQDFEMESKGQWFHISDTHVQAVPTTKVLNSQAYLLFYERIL
Chain of UniProt Q93008 (Q93008 whole entry): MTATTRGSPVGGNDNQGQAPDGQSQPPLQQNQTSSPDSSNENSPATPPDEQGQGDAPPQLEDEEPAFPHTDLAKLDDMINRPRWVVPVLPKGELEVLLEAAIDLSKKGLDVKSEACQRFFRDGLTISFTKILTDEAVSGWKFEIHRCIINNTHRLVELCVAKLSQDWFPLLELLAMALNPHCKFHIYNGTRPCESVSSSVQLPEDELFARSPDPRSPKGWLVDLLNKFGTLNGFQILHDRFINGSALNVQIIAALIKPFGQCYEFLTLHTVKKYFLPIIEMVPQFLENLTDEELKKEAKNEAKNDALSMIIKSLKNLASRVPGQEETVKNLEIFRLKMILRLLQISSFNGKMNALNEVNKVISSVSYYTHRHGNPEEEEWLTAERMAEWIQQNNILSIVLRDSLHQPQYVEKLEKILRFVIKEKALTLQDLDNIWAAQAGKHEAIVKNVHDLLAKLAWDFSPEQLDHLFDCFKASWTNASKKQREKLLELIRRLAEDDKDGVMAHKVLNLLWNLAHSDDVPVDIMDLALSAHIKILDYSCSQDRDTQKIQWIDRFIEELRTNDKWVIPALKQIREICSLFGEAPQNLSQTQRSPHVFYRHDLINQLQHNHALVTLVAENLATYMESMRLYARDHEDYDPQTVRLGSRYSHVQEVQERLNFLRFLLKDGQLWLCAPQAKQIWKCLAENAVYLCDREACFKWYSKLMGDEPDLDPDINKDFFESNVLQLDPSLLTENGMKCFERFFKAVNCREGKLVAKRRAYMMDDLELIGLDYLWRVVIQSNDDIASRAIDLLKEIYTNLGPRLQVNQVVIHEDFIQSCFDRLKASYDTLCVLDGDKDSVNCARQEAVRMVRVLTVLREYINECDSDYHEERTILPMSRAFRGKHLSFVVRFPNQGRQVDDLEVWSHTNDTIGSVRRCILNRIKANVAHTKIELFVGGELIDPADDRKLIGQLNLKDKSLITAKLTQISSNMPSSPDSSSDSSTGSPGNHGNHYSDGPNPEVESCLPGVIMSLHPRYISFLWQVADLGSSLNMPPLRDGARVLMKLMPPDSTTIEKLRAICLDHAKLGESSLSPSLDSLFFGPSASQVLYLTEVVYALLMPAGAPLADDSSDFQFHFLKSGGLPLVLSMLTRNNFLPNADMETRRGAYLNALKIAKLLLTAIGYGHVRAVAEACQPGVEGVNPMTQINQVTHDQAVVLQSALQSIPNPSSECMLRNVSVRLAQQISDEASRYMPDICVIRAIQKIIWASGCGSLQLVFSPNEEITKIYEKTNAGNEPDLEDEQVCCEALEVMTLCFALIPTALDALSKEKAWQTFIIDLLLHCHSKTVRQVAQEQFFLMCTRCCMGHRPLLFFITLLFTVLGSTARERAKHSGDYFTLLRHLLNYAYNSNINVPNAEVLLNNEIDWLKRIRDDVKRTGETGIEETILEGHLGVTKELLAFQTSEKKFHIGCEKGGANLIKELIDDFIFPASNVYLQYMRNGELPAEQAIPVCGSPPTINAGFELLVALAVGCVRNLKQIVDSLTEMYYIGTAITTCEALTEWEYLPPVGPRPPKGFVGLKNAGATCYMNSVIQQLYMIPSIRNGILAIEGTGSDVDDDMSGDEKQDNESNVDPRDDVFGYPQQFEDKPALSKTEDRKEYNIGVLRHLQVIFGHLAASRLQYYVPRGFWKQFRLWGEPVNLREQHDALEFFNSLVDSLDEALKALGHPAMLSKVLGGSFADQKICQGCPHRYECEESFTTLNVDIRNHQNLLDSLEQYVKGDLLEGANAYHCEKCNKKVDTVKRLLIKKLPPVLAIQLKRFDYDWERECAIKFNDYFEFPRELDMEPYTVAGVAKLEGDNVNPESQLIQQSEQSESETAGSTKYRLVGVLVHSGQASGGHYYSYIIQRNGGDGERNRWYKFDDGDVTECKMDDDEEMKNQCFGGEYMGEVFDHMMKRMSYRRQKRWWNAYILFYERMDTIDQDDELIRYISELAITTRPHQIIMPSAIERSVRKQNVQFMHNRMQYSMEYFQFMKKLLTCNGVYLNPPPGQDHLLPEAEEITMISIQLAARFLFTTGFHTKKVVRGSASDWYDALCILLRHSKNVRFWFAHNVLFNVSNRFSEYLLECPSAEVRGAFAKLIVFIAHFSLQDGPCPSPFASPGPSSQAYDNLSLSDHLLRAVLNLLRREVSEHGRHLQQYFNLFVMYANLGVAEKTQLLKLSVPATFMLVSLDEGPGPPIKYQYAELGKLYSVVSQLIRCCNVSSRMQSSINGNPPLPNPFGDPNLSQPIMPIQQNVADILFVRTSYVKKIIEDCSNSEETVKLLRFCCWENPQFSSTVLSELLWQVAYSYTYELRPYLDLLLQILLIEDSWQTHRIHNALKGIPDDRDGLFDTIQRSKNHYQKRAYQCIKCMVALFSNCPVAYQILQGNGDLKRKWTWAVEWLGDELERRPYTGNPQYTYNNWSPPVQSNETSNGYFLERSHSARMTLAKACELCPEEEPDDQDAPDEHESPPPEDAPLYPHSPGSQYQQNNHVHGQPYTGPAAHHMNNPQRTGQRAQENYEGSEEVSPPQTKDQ
Chain of UniProt P40818 (P40818 whole entry): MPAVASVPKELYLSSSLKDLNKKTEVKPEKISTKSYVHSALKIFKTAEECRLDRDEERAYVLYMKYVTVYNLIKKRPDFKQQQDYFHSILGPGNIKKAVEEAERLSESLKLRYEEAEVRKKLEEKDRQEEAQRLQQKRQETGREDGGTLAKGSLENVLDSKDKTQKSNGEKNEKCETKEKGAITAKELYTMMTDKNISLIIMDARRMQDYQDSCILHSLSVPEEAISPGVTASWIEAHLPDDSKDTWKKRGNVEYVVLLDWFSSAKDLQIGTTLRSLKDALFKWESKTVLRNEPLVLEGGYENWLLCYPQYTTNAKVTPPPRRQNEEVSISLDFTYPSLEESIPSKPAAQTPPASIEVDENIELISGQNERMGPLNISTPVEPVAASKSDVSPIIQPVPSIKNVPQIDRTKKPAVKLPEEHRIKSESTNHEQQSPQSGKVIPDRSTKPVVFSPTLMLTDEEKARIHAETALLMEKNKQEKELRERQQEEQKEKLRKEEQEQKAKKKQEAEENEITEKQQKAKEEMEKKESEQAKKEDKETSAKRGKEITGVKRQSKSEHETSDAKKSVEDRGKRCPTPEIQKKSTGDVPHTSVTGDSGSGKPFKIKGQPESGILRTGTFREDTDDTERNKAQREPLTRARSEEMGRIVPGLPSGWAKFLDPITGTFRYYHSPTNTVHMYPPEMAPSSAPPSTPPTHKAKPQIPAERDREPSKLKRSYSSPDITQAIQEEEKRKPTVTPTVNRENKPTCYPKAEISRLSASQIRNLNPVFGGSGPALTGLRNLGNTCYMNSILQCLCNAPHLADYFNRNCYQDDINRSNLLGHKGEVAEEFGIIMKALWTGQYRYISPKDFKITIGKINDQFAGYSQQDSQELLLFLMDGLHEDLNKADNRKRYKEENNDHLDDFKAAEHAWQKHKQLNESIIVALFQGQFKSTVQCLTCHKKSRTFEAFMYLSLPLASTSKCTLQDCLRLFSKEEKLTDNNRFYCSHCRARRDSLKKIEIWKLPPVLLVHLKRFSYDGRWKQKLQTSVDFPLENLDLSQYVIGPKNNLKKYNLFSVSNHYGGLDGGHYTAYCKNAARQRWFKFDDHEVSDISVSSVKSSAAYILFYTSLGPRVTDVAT
Chain of UniProt P15374 (P15374 whole entry): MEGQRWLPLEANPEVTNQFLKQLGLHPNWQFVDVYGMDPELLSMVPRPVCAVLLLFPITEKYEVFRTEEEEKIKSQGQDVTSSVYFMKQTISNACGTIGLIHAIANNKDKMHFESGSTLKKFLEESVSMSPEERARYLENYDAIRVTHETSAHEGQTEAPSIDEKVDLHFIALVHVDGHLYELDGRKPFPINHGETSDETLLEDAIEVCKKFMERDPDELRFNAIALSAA
Chain of UniProt P54252 (P54252 whole entry): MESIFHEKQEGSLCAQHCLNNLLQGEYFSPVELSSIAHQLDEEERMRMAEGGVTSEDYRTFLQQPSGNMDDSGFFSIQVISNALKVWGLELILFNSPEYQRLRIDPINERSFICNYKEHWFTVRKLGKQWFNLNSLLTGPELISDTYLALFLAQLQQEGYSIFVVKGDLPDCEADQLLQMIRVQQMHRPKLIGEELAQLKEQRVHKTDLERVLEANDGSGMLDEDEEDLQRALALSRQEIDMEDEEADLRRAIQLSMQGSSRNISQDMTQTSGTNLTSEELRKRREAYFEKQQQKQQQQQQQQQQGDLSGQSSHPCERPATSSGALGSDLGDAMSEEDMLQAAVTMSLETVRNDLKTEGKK

log2 ratio of Biotin-Ahx-Ub-VS probe labelling, inactive:
UCHL3 (UniProt P15374) -0.332, USP8 (UniProt P40818) -0.266, UniProt Q5T2D3 -0.17, MINDY4 (UniProt Q4G0A6) 0.0365, UniProt Q70EL2 0.0417, USP48 (UniProt Q86UV5) -0.157, COPS5 (UniProt Q92905) 0.136, EIF3F (UniProt O00303) -0.0817, USP36 (UniProt Q9P275) -0.243, UniProt P51784 0.0374, ALG13 (UniProt Q9NP73) 0.00409, USP16 (UniProt Q9Y5T5) -0.903, FAM105A (UniProt Q9NUU6) -0.0183, ATXN3 (UniProt P54252) -0.216, UniProt Q9P2H5 -0.029, USP9X (UniProt Q93008) 0.00293, UCHL5 (UniProt Q9Y5K5) -0.2, BAP1 (UniProt Q92560) -0.416, UniProt O00487 0.0337, USP34 (UniProt Q70CQ2) -0.156

same assay, conditions: compound concentration: 200uM; treatment time: 3 h

log2 ratio of Biotin-Ahx-Ub-VS probe labelling, inactive:
UCHL3 (UniProt P15374) -0.337, USP8 (UniProt P40818) -0.144, UniProt Q5T2D3 -0.0768, MINDY4 (UniProt Q4G0A6) 0.686, UniProt Q70EL2 -0.242, USP48 (UniProt Q86UV5) -0.225, COPS5 (UniProt Q92905) -0.0875, EIF3F (UniProt O00303) 0.103, USP36 (UniProt Q9P275) -0.0665, UniProt P51784 -0.0603, ALG13 (UniProt Q9NP73) -0.0817, USP16 (UniProt Q9Y5T5) -0.0352, FAM105A (UniProt Q9NUU6) 0.114, ATXN3 (UniProt P54252) -0.0796, UniProt Q9P2H5 -0.0467, USP9X (UniProt Q93008) -0.116, UCHL5 (UniProt Q9Y5K5) -0.0949, BAP1 (UniProt Q92560) -0.818, UniProt O00487 -0.128, USP34 (UniProt Q70CQ2) -0.0909
